MITF act – MITF TRPM1 promoter activation in melanoma cells. AID 588334. 0.75% of 300,000 active. SK-MEL-5 TRPM1-promoter luciferase, 24 h; % of positive control, neutral wells = 0. activation, % at 12.5 µM;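 active = mean activation of at least 80% with every replicate also reaching 80%; inconclusive = mean reaches 80% but some replicate falls short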
esBAF inh – inhibitors of esBAF chromatin remodeling in mouse ES cells. Bmi1-luciferase knock-in reporter, 24 h; 100% = twice the neutral-well signal. reporter increase, % at 12.5 µM. 2% of 350,000 active. AID 602393; in the data active = activation above about 40%; inconclusive = no clear call, values can overlap the other calls;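 also: a rise in the Bmi1 reporter signal indicates esBAF inhibition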
FXN GAA850 act – increases GAA850 frataxin promoter reporter activity. AID 540364. HEK293 lucGAA850 FXN promoter luciferase reporter, 24 h; percent of 10 µM SAHA response. 0.56% of 360,000 active. activation, % at 6 µM;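 active = activation above the average of all compounds screened plus 3 SD, cutoff fixed separately per campaign, cut at about 7.5% in these data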
Wnt bcat act – Wnt/beta-catenin pathway activation; Wnt/beta-catenin reporter cell assay, activator, plate reader; activation, % at 9.35 µM; AID 743398; 1.2% of 300,000 active; in the data active = activation above about 30%, passing the limit was not always enough; inconclusive = no clear call, values can overlap the other calls
Of the large screens only hits and unclear results are named; the others gave an inactive call. Shown are actives, neighbours in structure and some others; about 2.8% of the full set was active somewhere.

COc1ccc(C(=O)Nc2ccccc2C(=O)Nc2cc(C)ccn2)cc1	none (no result: MITF act)
CCN(CC)S(=O)(=O)c1cc(NC(=O)CCc2c(C)noc2C)ccc1C	none
Cc1ccccc1C(=O)O/N=C(\N)Cc1cccs1	MITF act 94, esBAF inh 53
C[C@@H]1CCCCO[C@H](CN(C)Cc2ccc3c(c2)OCO3)[C@H](C)CN([C@@H](C)CO)C(=O)c2cc(NC(=O)NC3CCCCC3)ccc2O1	none (no result: MITF act, FXN GAA850 act, Wnt bcat act)
COc1cc(/C=N/NC(=O)c2cccnc2)ccc1OC(=O)c1ccc2c(c1)OCO2	Wnt bcat act 45.5 (no result: esBAF inh)
Cc1ccc(/C=N/NC(=O)c2cccs2)s1	esBAF inh 50.2 (no result: Wnt bcat act)
COc1cc(/C=C/c2nc3ccccc3c(=O)[nH]2)ccc1O	none (no result: MITF act)
C[C@@H]1CN([C@@H](C)CO)C(=O)c2cc(NS(C)(=O)=O)ccc2O[C@H]1CN(C)C(=O)NC1CCCCC1	none (no result: MITF act, FXN GAA850 act, Wnt bcat act)
c1ccc(COc2ccc(-c3csnn3)cc2)cc1	MITF act 93.9, esBAF inh 47.0 (no result: Wnt bcat act)
COCC(=O)Nc1ccc2c(c1)[C@H]1C[C@@H](CC(=O)N(C)C)O[C@@H](CO)[C@H]1O2	none (no result: MITF act, FXN GAA850 act, Wnt bcat act)
CN(C)c1cccc(-c2csc(N3CCC(C(N)=O)CC3)n2)c1	MITF act 83, esBAF inh 60, Wnt bcat act 33
COc1cccc(CNc2ccc(F)c(Cl)c2)c1O	MITF act 88 (no result: Wnt bcat act)
CC(C)NC(=O)N(C)C[C@H]1Oc2ccc(NC(=O)Nc3ccc(C(F)(F)F)cc3)cc2C(=O)N([C@H](C)CO)C[C@H]1C	none (no result: MITF act, FXN GAA850 act, Wnt bcat act)
CCn1nc(C(=O)NNC(=O)c2ccccc2)c2ccccc2c1=O	esBAF inh 45.5
CCC(=O)Nc1cccc(NC(=S)NC(=O)c2cccs2)c1	MITF act 86 (no result: esBAF inh, Wnt bcat act)
CCn1cnc2c(NCCc3cccnc3)nc(C#N)nc21	none (no result: esBAF inh)
CCCCN1CC(O)=C(c2nc3ccccc3[nH]2)C1=N	esBAF inh 58
O=Nc1c(-c2c(O)[nH]c3cc(Br)ccc23)[nH]c2ccccc12	esBAF inh 111, Wnt bcat act 77
C[C@H]1CN([C@@H](C)CO)C(=O)c2cccc(NC(=O)NC3CCCCC3)c2O[C@H]1CN(C)S(=O)(=O)c1cccs1	none (no result: MITF act, FXN GAA850 act, Wnt bcat act)
C[C@@H]1CCCCO[C@H](CN(C)C(=O)CCCN(C)C)[C@H](C)CN([C@@H](C)CO)C(=O)c2cc(NC(=O)NC3CCCCC3)ccc2O1	none (no result: MITF act, FXN GAA850 act, Wnt bcat act)
Cc1ccc(OCc2ccc(-c3ccccc3)cc2)c([N+](=O)[O-])n1	none (no result: esBAF inh)
Clc1cc(Cl)c2nc(N3CCCCC3)sc2c1	esBAF inh 53, Wnt bcat act 60
COc1ccc(C(=O)/C=C/C(=O)N(CC(=O)NC2CCCCC2)Cc2ccccc2OC)c(O)c1	none (no result: esBAF inh)
CCOc1cccc(C(=O)Nc2cccc(-c3nnc(-c4ccc(C)cc4)o3)c2)c1	none (no result: Wnt bcat act)
CCCCNc1ccc2c(c1)C1CC2CCN1C(=O)OCc1ccccc1 (centres undefined)	MITF act 125, esBAF inh 100
Cc1ccccc1-c1nnc(SCc2ccccc2)o1	esBAF inh 63 (no result: MITF act, Wnt bcat act)
COc1ccc(-c2cn(-c3ccc(C)c(C)c3)c(=S)[nH]2)cc1OC	none
O=C(Cn1ncc2c3ccccc3n(Cc3ccccc3)c2c1=O)N1CCN(c2ccccn2)CC1	FXN GAA850 act 19 (no result: MITF act, Wnt bcat act)
Cc1ccc(Nc2nc(N)nc(COC(=O)C3=COCCO3)n2)cc1	MITF act 95.0, Wnt bcat act inconclusive
COc1cccc(NC(=O)Nc2cccnc2)c1	none
CCOc1ccc(/C=C2\CCC(C3CCCC3)C2=O)cc1 (centres undefined)	MITF act 123, Wnt bcat act inconclusive
O=C(CCS(=O)(=O)c1ccccc1)NCCS(=O)(=O)c1ccccc1	none (no result: esBAF inh)
CCOC(=O)/C(=C\c1ccc(OC(F)F)cc1)C1=Nn2c(nnc2-c2ccc(Cl)cc2)SC1	FXN GAA850 act 8.2 (no result: esBAF inh, Wnt bcat act)
C[C@H]1CCCCO[C@@H](CN(C)C(=O)c2ccccc2)[C@@H](C)CN([C@@H](C)CO)C(=O)c2cc(NC(=O)Cc3ccccc3)ccc2O1	none (no result: MITF act, FXN GAA850 act, Wnt bcat act)
C[C@@H]1CN([C@H](C)CO)C(=O)Cc2cc(NC(=O)Nc3ccccc3)ccc2O[C@@H]1CN(C)C(=O)Nc1ccc(F)cc1	none (no result: MITF act, FXN GAA850 act, Wnt bcat act)
O=C(CSc1ncnc2c1oc1ccccc12)c1cccs1	MITF act inconclusive, esBAF inh 57 (no result: Wnt bcat act)
CC(C)C#Cc1ccc2c(c1)O[C@H](CN(C)C(=O)C1CCCCC1)[C@@H](C)CN([C@@H](C)CO)S2(=O)=O	none (no result: MITF act, FXN GAA850 act, Wnt bcat act)
C/C(=N/NC(=O)c1cccs1)c1ccc(NC(=O)COc2ccc(Cl)cc2)cc1	esBAF inh 49.6 (no result: Wnt bcat act)
Cc1cc(C(=O)Cn2nc(C(=O)O)c3ccccc3c2=O)c(C)n1CC(F)(F)F	MITF act inconclusive, esBAF inh 44
C[C@@H](CO)NC(=O)[C@H]1O[C@@H](n2cnc3c(N)ncnc32)[C@H](O)[C@@H]1O	none (no result: MITF act, FXN GAA850 act, Wnt bcat act)
COc1ccc(-c2cnc3c(c2)C(=O)N([C@H](C)CO)C[C@H](C)[C@H](CN(C)C(=O)Cc2ccccn2)O3)cc1	none (no result: MITF act, FXN GAA850 act, Wnt bcat act)
C[C@H]1CN([C@@H](C)CO)C(=O)c2cccc(NS(C)(=O)=O)c2O[C@@H]1CN(C)Cc1ccc(Cl)c(Cl)c1	none (no result: MITF act, FXN GAA850 act, Wnt bcat act)
C[C@H](CO)N1C[C@H](C)[C@H](CN(C)Cc2ccncc2)Oc2cc(C#CC(C)(C)O)ccc2S1(=O)=O	none (no result: MITF act, FXN GAA850 act, Wnt bcat act)
Cc1ccc(OCC(=O)Nc2ccc(F)cc2)c([N+](=O)[O-])n1	MITF act 104.0 (no result: esBAF inh)
Cc1cc(C)n(CCc2nc(-c3ccc(-c4ccccc4)cc3)cs2)n1	esBAF inh 69.7
O=C(C[C@H]1C[C@@H]2c3cc(NC(=O)CC4CC4)ccc3O[C@@H]2[C@@H](CO)O1)NCC(F)(F)F	none (no result: MITF act, FXN GAA850 act, Wnt bcat act)
COc1ccc(/C=C/C(=O)Nc2ccccc2C(=O)N2CCCC2)cc1	esBAF inh 56.5 (no result: MITF act, Wnt bcat act)
CCSc1nnc([C@H](Cc2ccccc2)NC(=O)OC(C)(C)C)o1	none (no result: Wnt bcat act)
Cc1ccccc1OCC(=O)O/N=C(\N)Cc1cccs1	none (no result: Wnt bcat act)
COc1ccc(-c2cnc3c(c2)C(=O)N([C@H](C)CO)C[C@@H](C)[C@H](CN(C)C(=O)C2CC2)O3)cc1	none (no result: MITF act, FXN GAA850 act, Wnt bcat act)
Cc1snc2sc(C(=O)c3ccc(Br)cc3)c(N)c12	MITF act 88.4 (no result: esBAF inh, Wnt bcat act)
C[C@H]1CN([C@@H](C)CO)C(=O)c2cc(-c3cccnc3)cnc2O[C@@H]1CN(C)C(=O)c1cccc(F)c1	none (no result: MITF act, FXN GAA850 act, Wnt bcat act)
CNC[C@@H]1OCCCC[C@@H](C)Oc2ccc(NC(=O)Nc3ccc4c(c3)OCO4)cc2C(=O)N([C@H](C)CO)C[C@H]1C	none (no result: MITF act, FXN GAA850 act, Wnt bcat act)
CCOC(=O)c1sc(Nc2ccccc2)nc1C	MITF act 94, esBAF inh 78 (no result: Wnt bcat act)
CO[C@@H]1CN(C)C(=O)c2cc(NC(=O)C3CC3)ccc2OC[C@@H](C)N(CC2CCOCC2)C[C@H]1C	none (no result: MITF act, FXN GAA850 act, Wnt bcat act)
Cc1nn(C)c(=O)n1-c1ccc(Oc2ccccc2)cc1	none (no result: Wnt bcat act)
O=C(CSc1nnc(NC(=O)c2ccccc2[N+](=O)[O-])s1)NC1CCCC1	none
C[C@H](CO)N1C[C@H](C)[C@H](CN(C)C(=O)Nc2ccc(F)cc2)OCCCC[C@H](C)Oc2ccc(NC(=O)c3ccncc3)cc2C1=O	none (no result: MITF act, FXN GAA850 act, Wnt bcat act)
Cc1ccc(-c2nc(NCc3ccco3)n(C(=O)c3ccco3)n2)cc1	esBAF inh 60
CN(C)C(=O)C[C@@H]1C[C@@H]2c3cc(NC(=O)Nc4ccccc4)ccc3O[C@@H]2[C@@H](CO)O1	none (no result: MITF act, FXN GAA850 act, Wnt bcat act)
O=C(NC1CCC1)[C@H]1[C@H](CO)[C@H]2Cn3c(ccc(-c4ccccc4)c3=O)[C@H]2N1Cc1ccccn1	none (no result: MITF act, FXN GAA850 act, Wnt bcat act)
Cc1ccccc1-c1cnc(C(O)c2ccccc2)[nH]1 (centres undefined)	esBAF inh 49 (no result: MITF act)
CO[C@@H]1CN(C)C(=O)c2cc(NC(=O)C3CC3)ccc2OC[C@@H](C)N(C(=O)c2cnccn2)C[C@H]1C	none (no result: MITF act, FXN GAA850 act, Wnt bcat act)
CC(C)c1ccc2nc(NC(=O)C3CC3)sc2c1	esBAF inh 57, Wnt bcat act 58
COc1ccc(OCc2cc(C(=O)N(C)C(C)c3ccon3)no2)c(Cl)c1 (centres undefined)	esBAF inh 73
CCCN1CCC(=O)N([C@H](CSc2ccc(C)cc2)CC(C)C)CC1	MITF act 98.4, esBAF inh 46.3

Source: PubChem BioAssay (several laboratories)
